Source: PubChem
HCV inh = blocks hepatitis C virus | Huh7.5.1 HCVcc-Cre infection, luciferase reporter, 44 h | Potency, µM (series often up to 41.8 µM), usual class: inhibitors | 3.4% of 340,000 active
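Cells seeded at 1,000/well and cultured 4 h, then compounds added followed by HCVcc-Cre virus (~0.5 moi). After 44 h further culture, luciferase substrate was added, plates held 15 min at room temperature, and luminescence read for 15 sec.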
CHX counter = counter-screen hit for Shiga toxin inhibitors, cycloheximide; 12% of 300,000 active; max response, %; cell reporter, cycloheximide protein synthesis inhibition counterscreen; in the data active = max response mostly above about 13%, no sharp cut-off; inactive = mostly below about 14%; note: read at 38.3 µM for the half of the compounds with a filed dose
Shiga inhibitor = Shiga toxin inhibition; Vero cells, Shiga toxin protein synthesis inhibition reporter; AID 2315; 9.2% of 290,000 active; inhibition, % at 38.7 µM; in the data active = inhibition mostly above about 28%, no sharp cut-off; inactive = mostly below about 43%
Pf growth 48h = P. falciparum growth inhibition at 48 hours (one generation); AID 504832; 5.9% of 310,000 active; P. falciparum luciferase growth in erythrocytes, 48 h; Potency, µM (series often up to 28.7 µM), actives largely listed as inhibitors
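Compounds are pin-transferred into medium, infected erythrocytes (2% hematocrit, 0.1% parasitemia final) are added, and plates sit one parasite generation at 37 C in 5% CO2. Detection reagent is then added and luminescence measured.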
Pf growth 96h = inhibits malaria parasite growth, 96 h; P. falciparum luciferase reporter growth, 96 h; Potency, µM (doses to about 28.7 µM), most hits filed as inhibitors; 6.9% of 320,000 active
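P. falciparum expressing integrated firefly luciferase grown in erythrocytes (2% hematocrit, 0.05% parasitemia final) with compounds for 96 hours at 37 C, 5% CO2. Growth inhibition read as loss of luminescence after adding luciferase detection reagent.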
HCMV inh = blocks human cytomegalovirus replication; 4.5% of 410,000 active; activity change, negative = inhibition, % at 57.5 µM; HFF cells, HCMV-luciferase reporter, 72 h; stronger effect = lower value; AID 1259415; in the data active = activity change below about -60%; inconclusive = no clear call, values can overlap the other calls; inactive = above about -39%
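Two compound doses tested in HFFs infected with HCMV-luciferase, MOI 1 PFU/cell, 72 h at 37C. Lysate luminescence read with OneGlo; data normalized against buffer-only and 10uM Salinomycin inhibitor controls.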
Hits are given with their value; n = inactive; u = inconclusive; x = no result given; ! = a repeat was not active; [ ] = another dose, or the depositor's remark. This is a sample that favours compounds with a hit; in the whole collection about 21% have one here. Unless noted, calls come from the whole dose curve; as a rule, active = well fitted inhibition curve with a large enough effect; inconclusive = small, poorly fitted or top-dose-only effect, or another doubt; inactive = no such curve, though single readings can be large or run the other way.

SMILES	HCV inh	CHX counter	Shiga inhibitor	Pf growth 48h	Pf growth 96h	HCMV inh
CCc1ccccc1NC(=O)Nc1cc(C(=O)NCc2ccccc2OC)ccc1N1CCCC1	x	x	x	x	x	n
CCCCN(C)CCNC(=O)Cn1c(=O)sc2ccccc21	n	n	n	x	8.28µM	n
O=C(Nc1ccc(Oc2cccnc2)cc1)c1cccc([N+](=O)[O-])c1	u	16	44	n	n	x
CN(C1CCCCC1)S(=O)(=O)c1ccc2[nH]c(=O)oc2c1	n	n	n	n	u	n
O=C(Cc1ccc(Br)cc1)NC1CCCCC1	n	22	n	x	n	n
C=CCn1c(NCCc2ccccc2)nc2c1c(=O)n(C)c(=O)n2C	u	n	n	n	n	-82
CC(OC(=O)C1CC1)C(=O)Nc1ncc(Cl)cc1Cl (configuration not stated)	n	x	x	n	n	n
Cc1cc(C(=O)Nc2sc3c(c2C#N)CCCCC3)cs1	u	28.8	60.0	n	n	n
O=C1CC(N2CCN(S(=O)(=O)c3ccccc3F)CC2)C(=O)N1c1ccccc1F (configuration not stated)	n	x	x	x	x	n
O=C(CNc1cccc2ccccc12)N/N=C/c1ccccn1	n	n	n	u	n	n
NC(=O)c1ccccc1OCC(=O)Nc1ccc(Cl)c(Cl)c1	n	39	71	n	n	n
O=C(CN1CCOCC1)Nc1ccc(S(=O)(=O)N2CCCCCC2)cc1	n	n	n	n	x	-82
CC1(C)Cc2nc3sc4c(SCC(=O)NCc5ccccc5)ncnc4c3cc2CO1	n	n	n	x	n	n
CCN1C(=O)C(CC(=O)Nc2ccc(F)cc2)N(Cc2cccs2)C1=S (configuration not stated)	n	n	n	10µM	n	u
CC(=O)Nc1ccc(NC(=O)Cc2ccc(F)cc2)cc1	x	n	n	n	n	x
COc1ccccc1-n1c(/C=C/c2c(C)n(C)c3ccccc23)nc2ccccc2c1=O	x	x	x	x	x	-85
COc1cc2c(C#CCCCO)c(-c3ccsc3)oc(=O)c2cc1OC	3.2µM	x	x	x	x	-61
CCOC(=O)C1=C(Nc2ccccc2)CC(C)(O)C(C(=O)OCC)C1c1ccc(Cl)cc1 (configuration not stated)	u	n	n	u	12µM	n
CC1=CC(C)(C)N=C(Nc2ccc(C)cc2)S1	n	50	n	x	10µM	n
CC1CC2OC2CC1COC(=O)C1CC2OC2CC1C (configuration not stated)	n	x	x	x	x	n
Cc1cc(C)c(O)c(-c2cc(C(=O)NCc3ccccc3)[nH]n2)c1	u	n	n	x	u	n
COc1ccc(N2CCN(CCCn3c(=S)[nH]c4ccccc4c3=O)CC2)cc1	u	n	n	u	u	-72
COc1ccc(-c2ccc3nncn3c2)cn1	x	x	x	x	x	n
C1CCC(C(CC2CCCCN2)C2CCCCC2)CC1 (configuration not stated)	u	n	n	3.7µM	4.1µM	-99!
COC(=O)c1cc(-c2ccccc2)sc1NC(=O)CN1C(=O)c2ccccc2C1=O	u	n	n	n	n	-64
SMILES	HCV inh	CHX counter	Shiga inhibitor	Pf growth 48h	Pf growth 96h	HCMV inh
COc1ccccc1CC(=O)Nc1ccc(-c2nnc(-c3ccco3)o2)cc1	u	24.5	n	8.28µM	n	n
Cc1ccc(C(=O)NC(C(=O)OCc2cn3cc(Cl)ccc3n2)C(C)C)cc1 (configuration not stated)	n	x	x	u	u	u
Cc1nc2ccccc2n1C1CCN(CC(=O)Nc2ccccc2Br)CC1	u	n	n	12µM	n	u
Cc1cccc(-n2c(-c3csc4ccccc34)n[nH]c2=S)c1	n	n	n	n	n	-70
C=CC[C@H](CC(=O)N(CCO)Cc1ccccc1)C(=O)N[C@@H](COC(=O)[C@@H](CC=C)Cc1ccc(F)cc1)Cc1c[nH]c2ccccc12	22µM	x	x	x	x	n
COCc1nnc(NC(=O)c2ccc(S(=O)(=O)N3CCCCCC3)cc2)o1	n	n	n	n	n	n
COc1cc(/C=C/c2nnc3c4ccccc4ncn23)cc(OC)c1OC	2.24µM	13.5	n	9.28µM	u	n
Cc1ccc(C(=O)NCC(=O)N(C)CC(=O)Nc2c(Cl)cccc2Cl)s1	n	x	x	n	n	n
O=C(Cc1ccc(-n2c(=O)[nH]c3ccccc3c2=O)cc1)N1CCN(c2ccccc2)CC1	n	n	n	12µM	n	n
O=S(=O)(Nc1ccc(Cc2ccncc2)cc1)c1ccc(Br)s1	n	n	n	u	u	u
Cc1ccc(CN(C)C(=O)c2ccccc2Sc2ccccc2C#N)cc1	u	n	n	n	u	n
Cn1c(CNc2ccc(Cl)cc2)nc2ccccc21	20µM	31	110	n	u	n
O=C(NCCc1ccccc1)Nc1ccc(Cl)cc1	n	45.8	46.0	n	n	n
COc1ccc(-c2nc3c(C(=O)NCCN(C)C)cccc3c3ccccc23)cc1	u	x	x	x	x	n
CCCCc1nn2c(=O)cc(COC(=O)c3ccc(NC(=O)c4ccccc4Cl)cc3)nc2s1	x	x	x	x	x	n
CC(=O)Nc1ccn(C2OC(C(COC(C)=O)NC(=O)C(C)NC(=O)OC(C)(C)C)C(OC(C)=O)C2OC(C)=O)c(=O)n1 (configuration not stated)	x	n	n	x	x	x
COc1cccc(/C=N/NC(=O)CNC(=O)c2cccnc2)c1O	n	n	n	n[0.00184 µM]	n	n
CC(=O)Nc1cc(C(=O)N2CCCC2)ccc1S(=O)(=O)c1ccc(C)cc1	n	n	n	n	1.2µM	n
NC(N)=N/N=C/c1cccc([N+](=O)[O-])c1O	n	n	n	u	n	n
COc1ccccc1CC(=O)O/N=C(\N)c1cccc([N+](=O)[O-])c1	n	n	n	n	n	n
CCOc1ccc(NC(=O)CC2C(=O)N(c3ccc(OC)cc3)C(=O)N2CCc2ccc(OC)c(OC)c2)cc1 (configuration not stated)	n	n	n	u	n	n
CS(=O)(=O)N(CC(=O)NCC1CCCO1)c1cccc(Cl)c1 (configuration not stated)	n	15.3	n	u	n	n
Cc1ccc(OCC(=O)Nc2ccc(OCc3cc(=O)n4cccc(C)c4n3)cc2)cc1C	x	x	x	x	x	n
CC(C)(C)c1ccc(C(=O)Nc2ccc([N+](=O)[O-])cn2)cc1	n	58	76	n	n	n
CC(Oc1ccc(Cl)cc1Cl)C(=O)Nc1ccc2oc(-c3ccncc3)nc2c1 (configuration not stated)	7.1µM	n	n	n	n	-74
N/C(=N\OC(=O)Cc1ccccc1[N+](=O)[O-])c1ccncc1	n	n	n	n	n	-61
Cc1ccc(SC2=C(N(C)C)C(=O)c3ccccc3C2=O)cc1	u	x	x	x	x	n
O=C(Nc1ccc(F)cc1F)N1CCN(C/C=C/c2ccccc2)CC1	u	n	n	x	u	n
